# A selection: hits, their analogues and other compounds. The true share with any hit is near 12%.
# G9a block = blocks human histone lysine methyltransferase G9a; AID 504332; G9a H3K9 monomethylation, AlphaScreen, 2 h; 350,000 compounds, 8.8% hits; Potency, µM (doses to about 102 µM), inactives show top-dose activity, negative = inhibition, most hits filed as inhibitors; further: on the % scale 0 is the no-effect control and ±100 the full control effect; nearly all actives have a fitted effect of over 75% in size
#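 Using a bead-based AlphaScreen, monomethylated H3K9 product from 2 h room-temperature reactions (G9a 20 nM, peptide 500 nM, SAM 20 uM) was detected with 0.5 ug/mL rabbit anti-H3K9me1 antibody.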
# BAZ2B inh = blocks human BAZ2B. Potency, µM (titrated, usually from 114 µM), without a hit: at the highest dose activity change, negative = inhibition, hits mostly inhibitors. AlphaScreen BAZ2B-H3K14Ac peptide displacement. Q9UIF8. AID 504333. 360,000 compounds, 4.4% hits; further: on the % scale 0 is the no-effect control and ±100 the full control effect; nearly all actives have a fitted effect of over 60% in size
#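 AlphaScreen displacement of biotin-H3(5-23)K14Ac peptide (50 nM final) from BAZ2B (50 nM final) in PBS pH 7.4, 0.01% Tween-20; complex preformed 30 min RT, then compounds (top 110 uM) 30 min RT, beads 20 min dark.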
# JMJD2A Tudor = JMJD2A Tudor domain (human) inhibition; AID 504339; Potency, µM (top dose mostly 114 µM), for the others: top-dose activity change, negative = inhibition, usual class: inhibitors; AlphaScreen JMJD2A-Tudor / H3K4me3 peptide binding; 390,000 compounds, 4.4% hits; further: on the % scale 0 is the no-effect control and ±100 the full control effect; nearly all actives have a fitted effect of over 50% in size
# HP1b chromo inh = blocks HP1-beta chromodomain binding to methylated histone tails | P83916 | AlphaScreen HP1-beta / biotin-H3K9me3 peptide binding | Potency, µM (doses to about 114 µM), for inactives: at the top dose activity change, negative = inhibition, most hits filed as inhibitors | 390,000 compounds, 0.56% hits | AID 540317; further: nearly all actives have a fitted effect of over 70% in size
#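 HP1-beta protein (50 nM final) preincubated 30 min at room temperature with biotinylated H3(1-18)K9me3 peptide (50 nM) in PBS pH 7.4, 0.01% Tween-20, then compound added for 30 min. AlphaScreen streptavidin donor/nickel chelate acceptor beads (10 ug/mL final), 30 min dark, luminescence read.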
# Sfp PPTase inh = blocks B. subtilis Sfp PPTase activity | Biochemical Sfp PPTase activity, qHTS | Potency, µM, inactives show largest response in the series, negative = inhibition, usual class: inhibitors | 310,000 compounds, 3.5% hits | AID 1490;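 further: the enzyme is Sfp with the accession as filed and its product quenches rhodamine fluorescence; 0% = enzyme reaction without inhibitor and -100% = no enzyme wells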
#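 Step 1, compound plus 15 nM Sfp-PPTase, 15 min, room temperature. Step 2, add rhodamine-CoA (5 uM) and BHQ-2-YbbR (12.5 uM). Step 3, read 525/598 nm fluorescence at 0 and 30 min.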
# L3MBTL1 block = inhibitors of human L3MBTL1; AlphaScreen L3MBTL1–H3K9me1 peptide binding; Potency, µM (top dose mostly 57.1 µM), for the others: top-dose activity, negative = inhibition, actives largely listed as inhibitors; 230,000 compounds, 0.66% hits; further: on the % scale 0 is the no-effect control and ±100 the full control effect; nearly all actives have a fitted effect of over 60% in size
# Target sequence (Q9Y468 whole entry, looked up): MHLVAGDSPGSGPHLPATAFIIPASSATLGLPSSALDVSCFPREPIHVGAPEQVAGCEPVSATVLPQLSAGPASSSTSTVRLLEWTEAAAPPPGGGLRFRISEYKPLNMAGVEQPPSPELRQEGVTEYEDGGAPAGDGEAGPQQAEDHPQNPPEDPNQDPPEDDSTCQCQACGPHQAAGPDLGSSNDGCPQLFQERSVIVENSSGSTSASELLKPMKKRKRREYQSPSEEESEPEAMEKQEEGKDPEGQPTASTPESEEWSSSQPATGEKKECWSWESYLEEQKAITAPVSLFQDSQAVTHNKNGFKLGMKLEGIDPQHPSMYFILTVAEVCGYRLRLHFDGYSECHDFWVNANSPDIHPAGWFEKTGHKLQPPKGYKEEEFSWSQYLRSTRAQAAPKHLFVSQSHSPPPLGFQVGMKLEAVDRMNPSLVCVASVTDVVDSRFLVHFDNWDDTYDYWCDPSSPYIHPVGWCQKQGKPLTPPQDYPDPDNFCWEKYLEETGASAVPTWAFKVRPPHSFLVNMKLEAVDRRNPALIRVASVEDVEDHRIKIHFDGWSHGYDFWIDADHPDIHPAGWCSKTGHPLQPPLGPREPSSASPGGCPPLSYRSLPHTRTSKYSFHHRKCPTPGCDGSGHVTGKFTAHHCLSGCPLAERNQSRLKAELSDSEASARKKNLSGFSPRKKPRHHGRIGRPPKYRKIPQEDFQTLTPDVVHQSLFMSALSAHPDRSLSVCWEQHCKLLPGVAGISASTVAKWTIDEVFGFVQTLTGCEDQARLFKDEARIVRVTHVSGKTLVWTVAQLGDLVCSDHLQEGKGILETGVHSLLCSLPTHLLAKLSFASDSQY
#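 L3MBTL1 (50 nM) pre-complexed 30 min with biotinylated H3(1-15)K9me1 peptide (75 nM), then compounds added for 30 min at room temperature; AlphaScreen streptavidin donor/nickel chelate acceptor beads (10 ug/mL final) read after 30 min dark incubation.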
# Starred values were filed as active, the others as inactive; ? = inconclusive; . = no result given; ! = not confirmed by another sample; [ ] = another dose, or the depositor's remark. The call rests on the fitted dose curve; in most records, active means well fitted curve in the direction sought with a large enough effect; inconclusive means small, poorly fitted or top-dose-only effect, or another doubt; inactive means no such curve, though single readings can be large; an effect the other way counts as inactive or inconclusive. Potency means the concentration at half of the fitted maximal effect.
SMILES,G9a block,BAZ2B inh,JMJD2A Tudor,HP1b chromo inh,Sfp PPTase inh,L3MBTL1 block
COc1ccccc1NC(=O)COc1ccc(/C=N/NC(=O)CSCc2ccc(Cl)cc2)cc1,.,-6%,-16%,-7%,40µM*,10%
CN(Cc1ccccc1)c1ccc2cc(S(=O)(=O)N3CCCCC3)ccc2n1,20%[59 µM],7%,22%,43%,.,.
COc1ccc(NC(=O)c2sc3nc(N4CCCC4)c4c(c3c2N)CC(C)(C)OC4)cc1,.,-7%,-5%,36%,10µM*,.
CCOC(=O)COn1c(=O)c(-c2ccc(OC)c(OC)c2)[n+]([O-])c2ccccc21,22µM*,-1%,.,.,?,?
O=C(O)CCSc1nc2ccccc2s1,?,3%,-11%,42%,-17%,.
COc1ccc(N=C2C(=O)Nc3ccccc32)cc1,?,6%,-24%,-2%,-14%,-4%
Cc1cccc(OCC(=O)Nc2c(C(=O)N3CCN(c4ccccc4)CC3)oc3ccccc23)c1,?,-17%,-16%,33%,.,.
CC1CN(c2ncnc3c2oc2ccccc23)CC(C)O1 (stereo not given),50µM*,?,-24%,54%,4%,8%
CCOc1cc(N2CCOCC2)c(OCC)cc1NC(=O)CSc1ncn[nH]1,45µM*,-36%,-7%,15%,-64%,.
Cc1n[nH]c(C)c1S(=O)(=O)N(CC(=O)NCc1ccccc1Cl)c1ccc(C(C)C)cc1,-30%[59 µM],.,-32%,12%,.,.
Cc1ccc(NC(=O)CCNS(=O)(=O)c2ccc3c(c2)CCN3C(=O)C2CC2)c(Cl)c1,2%[59 µM],1%,-11%,21%[57 µM],.,.
CCc1ccccc1NC(=O)c1sc(-n2nc(C)c(Cc3ccc4c(c3)OCO4)c2C)nc1C,8%[59 µM],1%,0%,43%,.,.
Cn1c(C(=O)N2CCc3ccccc3C2)cc2oc3ccccc3c21,?,?,79µM*,?,-13%,9%[11.4 µM]
CCc1nc(Nc2ccccc2O)c2oc3ccccc3c2n1,?,79µM*,?,18%,-18%,.
NC(=O)c1c(NC(=O)C2CC=CCC2C(=O)O)sc2c1CCCCC2 (stereo not given),8.9µM*,?,56µM*,?,35µM*,.
C[C@@H](C(=O)O)[C@H]1C[C@]1(C)[C@H](NC(=O)OCc1ccccc1)c1ccccc1,79µM*,-10%,-17%,19%,8%,-9%
O=c1c(-c2ccc(Cl)cc2)c[nH]n1-c1ccccc1,11%[2.33 µM],8%,-16%,25%,0%,.
C(=NN1CCCCCC1)c1ccc2c(c1)OCO2,.,.,50µM*,?,.,.
O=C1CC(Nc2ccc(N3CCOCC3)cc2)C(=O)N1Cc1ccccc1 (stereo not given),8.9µM*,?,?,-20%,-2%,9%[11.4 µM]
c1ccc2c(c1)CCC[C@H]2Nc1nc2ccccc2[nH]1,2%[59 µM],.,.,.,.,.
C#CCOCCOCCOCCNc1nc(N2CCN(C(=O)[C@H]([C@@H](C)CC)n3cc([C@@H](N)CO)nn3)CC2)nc(N2CCN(C(=O)[C@H](CCCCN)n3cc([C@@H](N)CO)nn3)CC2)n1,.,.,56µM*,61%,.,-4%
CS(=O)(=O)Nc1cccc(-c2nc(Nc3ccncc3)c3ccccc3n2)c1,6%[0.501 µM],.,.,.,9%,.
CCN1CCN(C(c2ccccc2)c2c(O)cc(C)n(Cc3ccco3)c2=O)CC1 (stereo not given),?,-19%,?,14%[57 µM],.,.
Cn1cc[nH]c1=S,45µM*,-23%,?,16%,?,-7%
COc1cc(/C=C/C(=O)CC(=O)/C=C/c2ccc(O)c(OC)c2)ccc1O,54%[59 µM],40µM*,?,-15%,45µM*!,-24%
Cc1ccc(NC(=O)CN2CCSc3ccc(S(=O)(=O)N4CCCC4)cc32)cc1C,-33%[59 µM],-19%,-30%,7%[57 µM],.,.
CC(C)Cn1c(=O)c2ccccc2n2c(CCC(=O)Nc3cccc(Cl)c3)nnc12,3%[59 µM],3%,6%,24%,.,.
N#Cc1c(N)oc(-c2cccs2)c1-c1cccs1,13µM*,-11%,?,5%,-9%,-8%

# Compound activity as filed in PubChem BioAssay.
